# Rows were chosen to be rich in hits. Some 3% of all compounds tested hit in one or more screens of this group.
# S16 viability = S16 Schwann cell cytotoxicity. S16 Pmp22-F2sN Schwann cells viability, CellTiter-Glo, 24 h. Potency, µM (top dose mostly 57.5 µM), hits mostly cytotoxic. actives 0.48% (n = 43,000); note: nearly all actives have a fitted effect of over 65% in size
#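 Seed 500-1,000 S16 Pmp22-F2sN cells per well in phenol-red-free DMEM with 10% heat-inactivated FBS; pin-add 23 nL compound; incubate 24 h at 37C; add CellTiter-Glo, wait 15 min protected from light; read luminescence.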
# mTORC1 inh = inhibitors of mTORC1 signaling in Tsc2-/- p53-/- MEF cells; Tsc2-/- p53-/- MEF, phospho-rpS6 immunofluorescence/PI, 24 h; Potency, µM (doses to about 38.3 µM), most hits filed as inhibitors; actives 0.78% (n = 44,000); AID 493208; note: nearly all actives have a fitted effect of over 50% in size
#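 Read-out: phospho-S6 Alexa-488 intensity over PI intensity per well, scored as % active cells using thresholds from rapamycin (7.5 nM) and DMSO controls. Tsc2-/-, p53-/- MEFs exposed to compound for 24 h; PI cell count recorded as viability.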
# SKOV3 invasion = ovarian cancer metastasis inhibition, 3D TME model | Potency, µM (top dose mostly 45.8 µM), most hits filed as inhibitors | actives 0.1% (n = 46,000) | SKOV3ip1-GFP adhesion/invasion on 3D omental model, fluorescence; note: nearly all actives have a fitted effect of over 65% in size
#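 qHTS, 4-pt dose (0.36-46 umol/L); SKOV3ip1-GFP, 1,200 cells/well, no FBS; primary omental fibroblast/mesothelial co-culture 48 h pre-grown; 2 h RT + 16 h 37 C; PBS wash, 4% PFA; GFP count 488/509 nm.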
# PMP22 txn prim = PMP22 gene transcription modulation. S16 Pmp22-F2sN Schwann cells (luciferase reporters placed in the Pmp22 gene), FLuc/NLuc coincidence luminescence, 24 h. Potency, µM (series often up to 57.5 µM), most hits filed as inhibitors. AID 1508649. actives 2% (n = 43,000); active = clear falling dose curves in both reporters; inconclusive = both reporters move, but less clearly or upward; inactive = either reporter flat; the % is the NLuc reporter signal
#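 Luminescent read-out of sequential FLuc and NLuc signals from a reporter embedded in the Pmp22 3' UTR of S16 Schwann cells, taken after 24 h compound exposure at 37C; compounds reducing both signals score as inhibitors of expression.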
# p53null 39C kill = selectivity test: cytotoxicity in p53 null cells, nonpermissive temperature. H1299 p53-null (neo) cells, 39C, ATPlite viability, 24 h. Potency, µM (doses to about 46.1 µM), actives largely listed as cytotoxic. actives 0.97% (n = 55,000); note: nearly all actives have a fitted effect of over 50% in size
#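 Luminescent ATP signal reported cell survival after H1299 lines (neo, p53 null; or p53 A138V) received up to 46 uM compound and 24 hr incubation at 39C.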
# p53null 32C tox = kills p53 null cells at the permissive temperature; H1299-neo p53 null cells, ATP luminescence, 24 h, 32C; Potency, µM (top dose mostly 46.1 µM), most hits filed as cytotoxic; actives 0.62% (n = 55,000); AID 903; note: nearly all actives have a fitted effect of over 55% in size
#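 AC50 values derive from Hill modelling of qHTS concentration-response data (up to 46 uM) in H1299-neo cells. Cells were treated 24 h at 32C following overnight attachment at 37C; viability was read as cellular ATP.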
# A number is an active result; . = inactive; ? = inconclusive; / = no result shown. Unless noted, calls come from the whole dose curve; as a rule, active = well fitted curve in the direction sought with a large enough effect; inconclusive = small, poorly fitted or top-dose-only effect, or another doubt; inactive = no such curve, though single readings can be large; an effect the other way counts as inactive or inconclusive.
SMILES,S16 viability,mTORC1 inh,SKOV3 invasion,PMP22 txn prim,p53null 39C kill,p53null 32C tox
COc1cccc(CNC(=O)c2cccc(NC(=O)c3nsc4ccccc34)c2)c1,?,.,.,.,.,.
COc1ccc(NC(=O)c2cnc[nH]2)cc1,.,.,.,.,7.94µM,17.8µM
Nc1nc(N)c2nc(-c3cccc(O)c3)c(-c3cccc(O)c3)nc2n1,/,/,.,/,/,/
O=C(NCCc1ccccc1)c1ccc(Cn2c(=O)c3cccn3c3cccnc32)cc1,.,.,.,.,.,.
Cc1cc(Nc2ccc(Cl)cc2C)nc(-n2nc(C)cc2C)n1,5.62µM,.,.,6.96µM,.,.
COC[C@@H](c1ccc(C(F)(F)F)cc1)N1CCN(C2(C)CCN(C(=O)c3c(C)ncnc3C)CC2)C[C@H]1C,/,/,.,/,/,/
Cc1ccc(-c2cn3ccc(C)cc3n2)cc1,.,.,.,?,0.794µM,0.631µM
CNC(=O)c1cc2ccccc2o1,/,/,/,/,.,.
NC(=O)c1ccc(N(C(N)=O)c2c(F)cccc2F)nc1-c1ccc(F)cc1F,/,/,.,/,/,/
CCc1ccc(N2CCn3c2nc2c3c(=O)n(Cc3c(F)cccc3Cl)c(=O)n2C)cc1,.,.,.,.,13µM,.
COc1cc2nc(-c3ccc(N4CCN(C)CC4)cc3)nc(NCCN3CCOCC3)c2cc1OC,/,/,.,/,/,/
Cc1ccc(/C=C/c2nc3ccccc3n2S(=O)(=O)c2ccc(Br)cc2)cc1,?,.,.,?,.,6.3µM
Cc1ccc2ncc(C(=O)c3ccc(C)c(C)c3)c(S(=O)(=O)c3ccccc3)c2c1,?,.,.,?,.,.
CC(C)Sc1ncc(Cl)c(C(=O)Nc2ccc(S(=O)(=O)N(C)c3ccccc3)cc2)n1,.,.,.,?,.,.
CCC(=O)NCCc1nc2cc(NC(=O)c3cccc(Br)c3)ccc2n1C,.,.,.,.,10µM,12.6µM
CC(=O)Nc1cccc(-n2c(=O)n(C3CC3)c(=O)c3c(Nc4ccc(I)cc4F)n(C)c(=O)c(C)c32)c1,/,/,.,/,/,/
CCOc1ccc(-c2nc3c(C#N)c[nH]n3c2NC2CCCCC2)cc1,.,.,.,?,.,.
CCN(CC)CCNC(=O)c1ccc(Cn2c(=O)c3cccn3c3cccnc32)cc1,.,3.29µM,.,.,.,.
CCN(CC)CCOc1ccc(Nc2ncc3cc(-c4c(Cl)cccc4Cl)c(=O)n(C)c3n2)cc1,/,/,.,/,/,/
CCCCN1C(=O)C(O)(CC(=O)c2ccc(CC)cc2)c2cc(Br)ccc21 (stereo not given),?,16.5µM,.,?,?,.
CC1CCCCN1c1nc(-c2ccc(C(C)(C)C)cc2)nc2ccccc12 (stereo not given),.,.,.,.,16µM,13µM
COc1ccc(C=Cc2cc(OC)c(OC)c(OC)c2)cc1O,/,/,.,/,/,/
CCCN1C(C(=O)c2ccccc2)=C(OC(=O)COc2ccc(C)cc2)c2ccccc2S1(=O)=O,.,.,.,?,32µM,.
CCOc1ccc(C(=O)Nc2ccc(C(=O)OCc3cc(=O)n4c(C)csc4n3)cc2)cc1,.,.,.,?,12.6µM,?
Cc1cccc(C)c1OCCCn1c(CCNC(=O)C2CCCCC2)nc2ccccc21,.,.,.,?,16µM,.
SMILES,S16 viability,mTORC1 inh,SKOV3 invasion,PMP22 txn prim,p53null 39C kill,p53null 32C tox
Cc1ccc(C)c(Nc2cc(C(=O)NCCCN(C)C3CCCCC3)c3ccccc3n2)c1,?,?,?,?,?,.
CN(Cc1ccccc1)C(=O)CSc1c2c(nc3ccc(Cl)cc13)CCCC2,?,13µM,?,?,13µM,?
C[C@H]1[C@@H](OC(=O)CCC(=O)O)O[C@@H]2O[C@@]3(C)CC[C@@H]4[C@H](C)CC[C@@H]1[C@@]24OO3,/,/,.,/,/,/
O=C(CCS(=O)(=O)c1ccccc1)N(Cc1cccnc1)c1nc2ccc(F)cc2s1,4.47µM,?,?,10.6µM,.,?
O=C(CC(c1ccccc1)c1cc(Br)ccc1O)NCC1(c2ccccc2)CCCC1 (stereo not given),/,.,?,/,16µM,?
CC(C)Sc1nc2sc3c(c2c(=O)n1-c1ccccc1)CCCC3,.,.,.,?,.,.
Cc1cc2c(cc1C1(c3ccc(C(=O)O)cn3)CC1)C(C)(C)CCC2(C)C,/,/,.,/,/,/
COc1ccc(-c2cc(=O)c3c(O)cc(O[C@@H]4O[C@H](CO[C@@H]5O[C@@H](C)[C@H](O)[C@@H](O)[C@@H]5O)[C@@H](O)[C@H](O)[C@@H]4O)cc3o2)cc1O,/,/,.,/,/,/
Cc1ccc(NC(=O)CSc2nnc3[nH]c(=O)cc(-c4ccccc4)n23)cc1Cl,.,.,.,?,?,3.98µM
Cc1ccc(C(=O)Nc2nnc(SCC(=O)N3CCCc4ccccc43)s2)cc1,/,/,/,/,/,1.3µM
O=C(c1cc(Cc2n[nH]c(=O)c3ccccc23)ccc1F)N1CCN(C(=O)C2CC2)CC1,/,/,.,/,/,/
COc1cc(OC)c(N(C)C(=O)CSc2c3c(nc4ccc(Cl)cc24)CCCC3)cc1Cl,.,.,.,?,20µM,.
CC1CCN(C(=O)c2ccc(NC(=O)c3nsc4ccccc34)cc2)CC1,.,.,.,.,?,?
N#CC(c1ccnc(NCCc2cccnc2)n1)c1nc2ccccc2s1 (stereo not given),/,/,.,/,/,/
CCOc1cc(C(c2c(C)[nH]n(-c3ccccc3)c2=O)c2c(C)[nH]n(-c3ccccc3)c2=O)ccc1O,.,.,?,9.5µM,.,.
C=CCSc1nc2ccccc2n1S(=O)(=O)c1ccc(C)cc1,/,/,/,/,.,.
COc1ccc(NC(=O)CSc2nc(-c3cccs3)cc(C(F)(F)F)n2)cc1OC,?,.,.,4.22µM,.,.
O=C(O)C(O)Cc1ccc(O)c(O)c1 (stereo not given),/,/,.,/,/,/
COCCCn1c(=N)c(C(=O)NC2CCCC2)cc2c(=O)n3cc(C)ccc3nc21,.,.,.,.,.,.
COc1cccc(NC(=O)CSc2nnc(-c3cccc(OC)c3)o2)c1,.,.,.,.,6.3µM,16µM
COc1ccc(CCC(=O)Nc2nc3ccc(Cl)cc3s2)cc1OC,/,/,.,/,/,/
